20 molecules from PubChem BioAssay (NCATS) can be followed below.

Assay [1] deals with Guanine nucleotide-binding protein G(i) subunit alpha-1 (Homo sapiens) (UniProt P63096). The assay can be described thus: qHTS Assay for Inhibitors of RGS12 GoLoco Motif Activity (Green Fluorophore) (AID 879).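 For activity, negative = inhibition: 0% = labeled peptide with Gαi1 and full inhibition = labeled peptide alone without protein; negative values mean loss of peptide binding seen as reduced polarization.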 Note: potency is the fitted concentration of half-maximal effect. The procedure, abridged: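 Fluorescence polarization assay: 50 nM Gαi1 with 10 nM FITC-labeled RGS12 GoLoco peptide in 10 mM Tris pH 7.5, 150 mM NaCl, 0.1 mM GDP, 0.05% NP40, 10 min at room temperature with compound.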

In assay [2] the target is Pyruvate kinase (Leishmania mexicana) (UniProt Q27686). In words: qHTS Validation Assay for Inhibitors of Leishmania Mexicana Pyruvate Kinase (AID 945).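 Note: 0% = DMSO only neutral control wells.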 The procedure, abridged: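 Pyruvate kinase activity of E451W LmPYK (0.2 nM) was followed as ATP output after 1 h at room temperature with 0.5 mM PEP and 0.1 mM ADP, detected by PKLight luminescence.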
In assay [3] the target is Alpha-galactosidase A (Homo sapiens) (UniProt P06280). The assay can be described thus: Counterscreen for Glucocerebrosidase Inhibitors: qHTS Assay for Human alpha-Galactosidase at pH 4.5 (AID 992). Note: 0% is about no effect. Put shortly:
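Concentration-response curves (0.7 nM to 77 uM final) were modeled with the Hill equation to give AC50. Reactions: 2 nM enzyme, 80 uM fluorogenic alpha-galactoside, pH 4.5 citric acid buffer, 20 min, room temperature.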

Assay [4] concerns the target alpha-glucosidase (Oryza sativa, rice) (UniProt Q653V4). In words: Counterscreen for Glucocerebrosidase Inhibitors: qHTS Assay for Rice alpha-Glucosidase at pH 5.0 (AID 997).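 Note: 0% = full activity with enzyme and -100% = basal without enzyme.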 Put shortly:
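Rice alpha-glucosidase (4 nM final) with 400 uM 4-methylumbelliferyl-alpha-D-glucopyranoside in citrate buffer pH 5.0, 20 min at room temperature, stopped at pH 10; fluorescence 365/440 nm, compounds 0.7 nM–77 uM, AC50 from Hill fits.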
A general note: A counterscreen serves to expose hits that act by an unwanted route or on another target.

The target in assay [5] is Bile acid receptor (Homo sapiens) (UniProt Q96RI1). In words: qHTS assay for small molecule antagonists of farnesoid X receptor signaling (AID 588526; calls by dose curve; note: % is set by controls: 0 for no effect and ±100 for the full control effect). The procedure, abridged: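 Antagonist mode: titrated compounds tested against chenodeoxycholic acid stimulation (normalized to 50 uM CDCA and DMSO) in GeneBLAzer HEK293T cells for 16 h. Beta-lactamase read by CCF4 fluorescence; IC50 from Hill fits.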
(In general: In qHTS, concentration-response curves come from the screen itself.)

The nature of assay [6]: qHTS assay for small molecule agonists of retinoid X receptor alpha signaling (AID 588544). To be noted: HEK293T RXRa-UAS-bla, beta-lactamase reporter, 18 h; 530 nm emission.
For assay [7], the target named is Cytochrome P450 3A4 (Homo sapiens) (UniProt P08684). In words: qHTS Assay for Activators of Cytochrome P450 3A4 (AID 885). Note: nearly all actives have a fitted effect of over 65% in size. Put shortly: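 Steps: enzyme/substrate mix dispensed; compound added, 10 min RT; NADPH regeneration solution added, 60 min RT; luciferin detection buffer stops reaction; 20 min later luminescence measured.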
For assay [8], the target named is Androgen receptor (Homo sapiens) (UniProt P10275). In words: qHTS assay for small molecule agonists of androgen receptor signaling (AID 588515; active = well fitted curve in the direction sought with a large enough effect in the signal ratio, with a control signal flat; the % refers to the signal ratio; note: % is set by controls: 0 for no effect and ±100 for the full control effect). Particulars: AR-UAS-bla HEK293, beta-lactamase ratio, agonist 16 h; stronger effect = higher value. Put shortly:
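EC50 and efficacy came from Hill fits of titrations (up to 92 uM) normalized to 30 nM R1881 as 100% and DMSO as 0%. Compound exposure was 16 h at 37 C on AR-UAS-bla HEK293 cells, with a 405/460/530 nm CCF4 fluorescence read.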

Assay [9] has the same target. In words: qHTS assay for small molecule antagonists of androgen receptor signaling (AID 588516; active = well fitted curve in the direction sought with a large enough effect in the signal ratio, with a control signal flat, not every such curve was filed as active; the % refers to the signal ratio; note: potency is the fitted concentration of half-maximal effect). The procedure, abridged:
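Antagonist mode: inhibition of R1881-stimulated (10 nM final) bla reporter in GeneBLAzer AR HEK 293 cells, 16 h at 37C, compounds titrated. IC50 and efficacy from Hill-equation fits of 405/460–530 nm FRET ratios.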

Assay [10] has as its target Peroxisome proliferator-activated receptor gamma (Homo sapiens) (UniProt P37231). In words: qHTS assay for small molecule antagonists of peroxisome proliferator-activated receptor gamma signaling (AID 588537; active = well fitted inhibition curve with a large enough effect in the signal ratio, with a control signal flat, not every such curve was filed as active; the % refers to the signal ratio; note: potency is the fitted concentration of half-maximal effect;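 for activity, negative = inhibition: reporter cells co-stimulated with 50 nM rosiglitazone agonist during compound treatment; % of control where 0% means no effect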). The procedure, abridged:
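Step one: plate 3000 HEK293 UAS-bla cells per well in medium with 1% stripped serum and hold 6-6.5 h at 37 C. Step two: add compound and 50 nM agonist for 16 h. Step three: CCF4 loading, fluorescence read.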

Assay [11] can be described thus: qHTS assay to identify small molecules that stimulate interleukin-8 (IL-8) secretion (AID 651758; active = well fitted activation curve with a large enough effect in the signal ratio; the % refers to the signal ratio; note: 0% is about no effect). Put shortly:
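THP-1 cells (2000/well) exposed to compound 16 h at 37 C; secreted IL-8 then detected by HTRF with cryptate- and XL665-labelled anti-IL-8 antibody pair after 1-3 h at room temperature.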

The target in assay [12] is Ubiquitin carboxyl-terminal hydrolase 1 (Homo sapiens) (UniProt O94782). In words: Inhibitors of USP1/UAF1: Pilot qHTS (AID 504865).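 Note: rhodamine fluorescence freed from ubiquitin-rhodamine substrate followed over time; top concentration of the series differs between compounds; % is set by controls: 0 for no effect and ±100 for the full control effect; nearly all actives have a fitted effect of over 35% in size.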 Put shortly:
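Deubiquitinase activity followed as kinetic rhodamine fluorescence release from 150 nM Ub-Rho. 1 nM USP1/UAF1 with compound, after 15 min room-temperature preincubation, in HEPES pH 7.8 buffer containing TCEP, EDTA, BSA and Tween-20.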

In assay [13] the target is Cytochrome P450 2C9 (Homo sapiens) (UniProt P11712). In words: qHTS Assay for Inhibitors and Substrates of Cytochrome P450 2C9 (AID 883). Note: % is set by controls: 0 for no effect and ±100 for the full control effect; nearly all actives have a fitted effect of over 60% in size. The procedure, abridged: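 Human CYP2C9 (10nM) with Luciferin-H at 100uM (its KM) in 25mM KPO4; compound preincubated 10 min at 37C, then NADPH regeneration for 60 min at 37C. Luciferin read by luminescence after detection reagent; normalized to 57uM sulphaphenazole as full inhibition.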

Assay [14] concerns the target Cytochrome P450 2C19 (Homo sapiens) (UniProt P33261). In words: qHTS Assay for Inhibitors and Substrates of Cytochrome P450 2C19 (AID 899). Note: % is set by controls: 0 for no effect and ±100 for the full control effect; nearly all actives have a fitted effect of over 60% in size. Put shortly: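 5 nM human CYP2C19 with 10uM Luciferin-H EGE (at KM) in 50mM KPO4, compound preincubated 10 min at 37C, then NADPH regeneration for 60 min at 37C. Luciferin read by luminescence after detection reagent; normalized to 57uM ketoconazole as full inhibition.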

Assay [15] concerns the target Cytochrome P450 2D6 (Homo sapiens) (UniProt P10635). In words: qHTS Assay for Inhibitors and Substrates of Cytochrome P450 2D6 (AID 891). Note: nearly all actives have a fitted effect of over 60% in size. Note: potency is the fitted concentration of half-maximal effect. Put shortly: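 Human CYP2D6 (5 nM) with 30 uM Luciferin-ME EGE (at Km) in 100 mM KPO4, compound preincubated 10 min, then NADPH regeneration system for 60 min at room temperature. Luciferin read by luminescence; normalized to 1.43 uM quinidine.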

Assay [16] has as its target Tyrosyl-DNA phosphodiesterase 1 (Homo sapiens) (UniProt Q9NUW8). In words: Confirmation Assay for Inhibitors of Tyrosyl-DNA Phosphodiesterase (TDP1) (AID 489007). Note: potency is the fitted concentration of half-maximal effect; nearly all actives have a fitted effect of over 40% in size. Particulars: recombinant human TDP1 enzymatic activity, dose-response. Put shortly: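 Confirmation of primary-screen follow-ups in a qHTS format. Substrate cleavage by Tdp1 (1 nM) of a 3'-phosphotyrosine-FITC, 5'-biotin oligo (15 nM) was monitored as decreased AlphaScreen signal after a 5 min room-temperature reaction.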

The nature of assay [17]: qHTS profiling for inhibitors of Plasmodium falciparum proliferation (AID 504749).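 Note: 0% = DMSO vehicle and full inhibition = artemisinin control; nearly all actives have a fitted effect of over 60% in size.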 Particulars: P. falciparum in erythrocytes, SYBR Green DNA, 72 h, at 28.7 µM (top of the series). Put shortly:
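Readout was DNA-dye fluorescence from lysed cultures, ex 485/em 535 nm. Parasitized red cells had grown 72 h with compound; data scaled between 0.29 uM artemisinin and DMSO wells and corrected using vehicle-only plates.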

Results filed as inconclusive are left out. A structure can be active in one record and inactive in another. Calls of active or inactive are those of the source. Unless noted, calls come from the whole dose curve; as a rule, active = well fitted curve in the direction sought with a large enough effect; inconclusive = small, poorly fitted or top-dose-only effect, or another doubt; inactive = no such curve, though single readings can be large; an effect the other way counts as inactive or inconclusive.

Chain of Androgen receptor (Homo sapiens) (P10275 whole entry, looked up): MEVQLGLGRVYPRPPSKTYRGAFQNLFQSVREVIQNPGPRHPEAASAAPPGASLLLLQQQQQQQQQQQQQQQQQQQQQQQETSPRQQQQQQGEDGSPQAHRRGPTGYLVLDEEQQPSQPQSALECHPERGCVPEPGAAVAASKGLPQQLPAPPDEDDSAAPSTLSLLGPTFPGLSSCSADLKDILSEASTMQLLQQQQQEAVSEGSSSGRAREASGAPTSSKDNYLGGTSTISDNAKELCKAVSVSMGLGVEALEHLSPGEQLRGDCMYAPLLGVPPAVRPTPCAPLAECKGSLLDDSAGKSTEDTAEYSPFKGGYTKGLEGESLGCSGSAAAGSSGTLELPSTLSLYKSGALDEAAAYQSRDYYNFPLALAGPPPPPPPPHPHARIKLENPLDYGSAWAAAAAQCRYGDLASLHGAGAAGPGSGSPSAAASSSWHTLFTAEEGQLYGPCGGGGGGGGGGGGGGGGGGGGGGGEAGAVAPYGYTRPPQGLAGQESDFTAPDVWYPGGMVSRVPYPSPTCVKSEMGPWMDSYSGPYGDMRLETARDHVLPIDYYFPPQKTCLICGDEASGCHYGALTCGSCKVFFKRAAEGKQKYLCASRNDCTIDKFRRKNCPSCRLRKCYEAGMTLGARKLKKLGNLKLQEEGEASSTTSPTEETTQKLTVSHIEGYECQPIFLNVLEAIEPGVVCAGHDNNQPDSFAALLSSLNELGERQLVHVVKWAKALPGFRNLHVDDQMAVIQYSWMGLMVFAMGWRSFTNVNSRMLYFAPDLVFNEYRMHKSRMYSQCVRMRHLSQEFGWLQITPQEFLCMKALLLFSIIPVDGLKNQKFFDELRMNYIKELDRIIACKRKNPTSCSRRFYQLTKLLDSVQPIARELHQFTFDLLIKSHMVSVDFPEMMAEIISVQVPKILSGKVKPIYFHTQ
Chain of Cytochrome P450 3A4 (Homo sapiens) (P08684 whole entry, looked up): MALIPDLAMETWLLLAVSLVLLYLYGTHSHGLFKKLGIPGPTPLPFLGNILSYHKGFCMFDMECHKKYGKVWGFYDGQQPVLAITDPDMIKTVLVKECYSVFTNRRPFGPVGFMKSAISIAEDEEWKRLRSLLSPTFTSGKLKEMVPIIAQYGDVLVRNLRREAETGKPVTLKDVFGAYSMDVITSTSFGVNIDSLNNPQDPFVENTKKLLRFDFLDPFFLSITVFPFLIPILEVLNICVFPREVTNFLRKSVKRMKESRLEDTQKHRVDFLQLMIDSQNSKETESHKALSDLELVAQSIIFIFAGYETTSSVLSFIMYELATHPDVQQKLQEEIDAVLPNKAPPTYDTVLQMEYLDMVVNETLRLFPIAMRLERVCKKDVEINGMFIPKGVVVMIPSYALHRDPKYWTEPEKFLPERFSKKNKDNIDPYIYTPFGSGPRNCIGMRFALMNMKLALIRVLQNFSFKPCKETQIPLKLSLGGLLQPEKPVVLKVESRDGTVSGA
Chain of Tyrosyl-DNA phosphodiesterase 1 (Homo sapiens) (Q9NUW8 whole entry, looked up): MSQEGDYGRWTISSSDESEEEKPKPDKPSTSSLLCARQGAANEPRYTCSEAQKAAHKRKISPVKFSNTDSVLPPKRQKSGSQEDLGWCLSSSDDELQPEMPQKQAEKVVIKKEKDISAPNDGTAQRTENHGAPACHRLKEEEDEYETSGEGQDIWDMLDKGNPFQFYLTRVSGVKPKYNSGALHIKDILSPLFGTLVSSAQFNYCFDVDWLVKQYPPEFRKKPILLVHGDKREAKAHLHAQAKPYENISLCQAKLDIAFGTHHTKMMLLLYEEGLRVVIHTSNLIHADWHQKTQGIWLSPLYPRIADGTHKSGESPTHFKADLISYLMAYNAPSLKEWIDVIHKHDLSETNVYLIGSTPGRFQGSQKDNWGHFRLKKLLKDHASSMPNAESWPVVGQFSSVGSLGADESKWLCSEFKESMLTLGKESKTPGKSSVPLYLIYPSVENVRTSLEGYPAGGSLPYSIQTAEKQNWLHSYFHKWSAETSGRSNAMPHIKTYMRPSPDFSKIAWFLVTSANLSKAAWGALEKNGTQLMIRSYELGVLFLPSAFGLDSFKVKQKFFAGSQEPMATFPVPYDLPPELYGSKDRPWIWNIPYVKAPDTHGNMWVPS
Chain of Cytochrome P450 2C9 (Homo sapiens) (P11712 whole entry, looked up): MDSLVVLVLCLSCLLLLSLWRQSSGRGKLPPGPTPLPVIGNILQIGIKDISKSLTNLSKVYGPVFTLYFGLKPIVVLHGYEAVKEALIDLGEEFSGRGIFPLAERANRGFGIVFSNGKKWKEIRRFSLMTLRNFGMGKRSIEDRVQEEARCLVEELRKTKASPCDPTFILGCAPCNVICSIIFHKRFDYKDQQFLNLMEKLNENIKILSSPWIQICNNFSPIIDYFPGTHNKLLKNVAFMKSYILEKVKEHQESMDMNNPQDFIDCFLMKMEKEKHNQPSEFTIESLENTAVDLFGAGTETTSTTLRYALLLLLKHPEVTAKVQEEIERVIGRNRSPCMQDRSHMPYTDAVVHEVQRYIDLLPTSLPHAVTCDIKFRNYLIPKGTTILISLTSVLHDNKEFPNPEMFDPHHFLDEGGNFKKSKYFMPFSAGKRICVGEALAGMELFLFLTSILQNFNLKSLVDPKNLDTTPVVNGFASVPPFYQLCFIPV
Chain of Cytochrome P450 2C19 (Homo sapiens) (P33261 whole entry, looked up): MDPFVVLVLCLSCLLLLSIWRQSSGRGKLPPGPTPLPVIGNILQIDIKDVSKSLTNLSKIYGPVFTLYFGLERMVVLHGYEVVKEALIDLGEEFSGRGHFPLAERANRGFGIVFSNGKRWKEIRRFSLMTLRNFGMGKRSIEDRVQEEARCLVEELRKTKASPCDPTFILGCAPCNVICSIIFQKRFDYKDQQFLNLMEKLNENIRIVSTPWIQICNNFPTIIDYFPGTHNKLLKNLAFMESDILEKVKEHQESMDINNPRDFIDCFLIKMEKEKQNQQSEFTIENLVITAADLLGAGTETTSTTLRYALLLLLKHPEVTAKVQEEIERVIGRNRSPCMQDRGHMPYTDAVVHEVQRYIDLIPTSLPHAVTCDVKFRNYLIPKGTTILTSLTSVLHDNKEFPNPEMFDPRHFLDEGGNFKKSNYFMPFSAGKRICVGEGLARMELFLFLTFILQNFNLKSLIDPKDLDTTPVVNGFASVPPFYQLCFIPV
Chain of Ubiquitin carboxyl-terminal hydrolase 1 (Homo sapiens) (O94782 whole entry, looked up): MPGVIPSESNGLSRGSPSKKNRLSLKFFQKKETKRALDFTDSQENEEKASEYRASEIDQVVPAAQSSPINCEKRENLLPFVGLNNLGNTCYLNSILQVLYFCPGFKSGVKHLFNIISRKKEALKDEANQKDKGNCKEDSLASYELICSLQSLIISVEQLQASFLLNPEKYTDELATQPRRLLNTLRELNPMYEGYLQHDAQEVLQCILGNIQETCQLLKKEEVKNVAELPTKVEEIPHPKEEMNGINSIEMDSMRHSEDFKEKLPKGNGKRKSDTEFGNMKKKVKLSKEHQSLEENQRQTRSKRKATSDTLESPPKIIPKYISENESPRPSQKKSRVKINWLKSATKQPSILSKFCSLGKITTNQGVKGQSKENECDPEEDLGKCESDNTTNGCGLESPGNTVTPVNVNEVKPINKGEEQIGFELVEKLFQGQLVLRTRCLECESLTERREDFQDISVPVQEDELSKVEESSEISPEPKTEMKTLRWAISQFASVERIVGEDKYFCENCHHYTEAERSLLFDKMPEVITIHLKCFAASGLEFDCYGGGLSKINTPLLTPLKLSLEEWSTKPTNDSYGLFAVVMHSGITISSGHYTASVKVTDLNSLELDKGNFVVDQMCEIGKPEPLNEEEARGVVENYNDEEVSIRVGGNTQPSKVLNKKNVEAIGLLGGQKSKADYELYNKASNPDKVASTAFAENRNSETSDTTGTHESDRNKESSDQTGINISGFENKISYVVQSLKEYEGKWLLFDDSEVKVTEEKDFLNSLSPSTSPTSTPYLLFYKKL
Chain of Cytochrome P450 2D6 (Homo sapiens) (P10635 whole entry, looked up): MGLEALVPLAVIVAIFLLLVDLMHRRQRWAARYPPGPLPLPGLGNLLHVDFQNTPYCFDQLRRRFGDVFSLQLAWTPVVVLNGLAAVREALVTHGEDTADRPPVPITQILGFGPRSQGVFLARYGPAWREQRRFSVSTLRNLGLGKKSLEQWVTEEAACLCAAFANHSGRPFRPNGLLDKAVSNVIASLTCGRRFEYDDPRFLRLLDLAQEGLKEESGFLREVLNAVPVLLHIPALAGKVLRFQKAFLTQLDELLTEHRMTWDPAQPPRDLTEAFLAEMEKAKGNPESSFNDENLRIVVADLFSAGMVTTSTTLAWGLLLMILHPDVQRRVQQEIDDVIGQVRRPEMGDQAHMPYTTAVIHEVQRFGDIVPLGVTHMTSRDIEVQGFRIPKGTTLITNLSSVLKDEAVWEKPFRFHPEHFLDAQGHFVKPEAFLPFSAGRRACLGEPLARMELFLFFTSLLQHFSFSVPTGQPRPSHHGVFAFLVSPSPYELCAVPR
Chain of Guanine nucleotide-binding protein G(i) subunit alpha-1 (Homo sapiens) (P63096 whole entry, looked up): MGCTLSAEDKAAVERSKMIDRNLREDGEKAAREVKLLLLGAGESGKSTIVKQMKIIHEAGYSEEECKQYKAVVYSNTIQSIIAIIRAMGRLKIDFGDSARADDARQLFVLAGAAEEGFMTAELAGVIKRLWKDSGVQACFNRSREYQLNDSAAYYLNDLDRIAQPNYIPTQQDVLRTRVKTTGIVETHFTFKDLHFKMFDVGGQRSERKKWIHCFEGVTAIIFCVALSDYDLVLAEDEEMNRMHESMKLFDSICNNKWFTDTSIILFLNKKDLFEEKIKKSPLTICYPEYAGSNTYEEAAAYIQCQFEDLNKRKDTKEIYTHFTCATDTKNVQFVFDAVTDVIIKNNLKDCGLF

As for `Oc1cc2c(cc1O)[C@H]1c3ccccc3CN[C@@H]1CC2`, the Potency result in [1] and in assay [2] was “inactive” each time. Further, the molecule was called inactive in [3] and in [4].
As for `O=C(O)C1C(C(=O)O)C2(Cl)C(Cl)=C(Cl)C1(Cl)C2(Cl)Cl` (configuration not stated), the Potency entry in assay [5] was “inactive”. In addition, the max response in assay [6] is -3.38%.
`O=C1C2(Cl)C3(Cl)C4(Cl)C(Cl)(Cl)C5(Cl)C3(Cl)C1(Cl)C5(Cl)C24Cl` (configuration not stated): the Potency result in assay [7] was “inactive”. Further, the activation in assay [8] was 0.62% (inactive). Also, the Potency was 44.7 µM (active) and inactive in [9]; 44.7 µM (active) and inactive in assay [10].
Consider `COP(=O)(OC)O/C(=C\Cl)c1cc(Cl)c(Cl)cc1Cl`, for which, in assay [8], the activation is -13% (inactive). Also, the Potency entry in assay [11] is “inactive”.
Consider `Oc1cc2c(cc1O)[C@H]1c3ccccc3CN[C@H]1CC2`, for which, in [12], the Potency result is “inactive”.
For `COc1cc2c(cc1O)CCN[C@H]2C`, the Potency result in assay [13] and in [14] was “inactive” in each case.
For the molecule `OC[C@H]1CCCN2CCCC[C@@H]12`, the Potency result in assay [13], in [15] and in [14] was “inactive” each time.
Consider `CC1=CC(=O)C2=C(C)C[C@H](O)[C@@H]3[C@@H](OC(=O)[C@H]3C)[C@H]12`, for which the Potency entry in [13], in [15] and in assay [14] was “inactive” each time.
Take `COc1cc2c(cc1OC)-c1c(OC)c(OC)c(CO)c3c1[C@H](C2)N(C)CC3`: the Potency result in assay [13], in [15] and in assay [14] was “inactive” throughout.
Take `C[C@@]12CCC[C@](C)(C(=O)O)[C@@H]1CCc1ccc(O)cc12`: the Potency result in assay [13], in [15] and in [14] was “inactive” each time.
Consider `COC[C@H]1OC(=O)c2coc3c2[C@@]1(C)C1=C(C3=O)[C@H]2CCC(=O)[C@@]2(C)C[C@H]1OC(C)=O`, for which the Potency in [1] is 25.1 µM (active). Further, the Potency result in [7] and in [2] was “inactive” throughout. Moreover, the molecule was classed as inactive in assay [3] and in assay [4].
Regarding `COC1=C[C@H]2[C@@H]3Cc4ccc(OC)c(O)c4[C@@]2(CCN3C)CC1=O`, the Potency result in assay [13] and in assay [14] was “inactive” each time.
In the case of `COc1cc2c(cc1OC)-c1c(O)c(OC)cc3c1[C@@H](C2)N(C)CC3`, in assay [13], the Potency entry is “inactive”. The Potency in [15] was 15.8 µM (active).
For the molecule `O=C1NC(=S)NC(=O)C1=Cc1ccc2c(c1)CCN2CCCCl`, the Potency in assay [16] is 2.51 µM (active).
On to `CCc1nnc(NC(=O)CSc2ccc(-c3ccco3)nn2)s1`, for which, in assay [16], the Potency was 15.8 µM (active).
For the molecule `CCOC(=O)C1CCN(/C=C2/C(=O)NC(=O)N(Cc3ccco3)C2=O)CC1`, the Potency in assay [16] was 44.7 µM (active).
Consider `CC(C)(O/N=C(\C(=O)N[C@@H]1C(=O)N2C(C(=O)[O-])=C(C[n+]3ccccc3)CS[C@@H]12)c1csc(N)n1)C(=O)O`, for which the Potency in [16] was 15.8 µM (active).
For `[O]=[Sb]([OH])([OH])[c]1ccccc1`, the Potency in assay [16] was 6.31 µM (active).
`Nc1nc(O)c(-c2ccccc2)o1`: the Potency entry in assay [12] is “inactive”. Besides, the activity, negative = inhibition was 12.1% (inactive) in assay [17] (parasite line A) and 6.38% (inactive) in assay [17] (parasite line B).
As for `CC1OC(O[C@H]2C[C@@H](O)[C@]3(CO)[C@@H]4C(CC[C@]3(O)C2)[C@@]2(O)CC[C@H](C3=CC(=O)OC3)[C@@]2(C)C[C@H]4O)C(O)C(O)C1O` (some centres not stated), the Potency result in assay [12] was “inactive”. For the same molecule, the activity, negative = inhibition was -8.52% (inactive) in [17] (parasite line A) and -0.0666% (inactive) in assay [17] (parasite line B).
